Assay outcomes deposited in PubChem by National Center for Advancing Translational Sciences (NCATS).
PKM2 inh: qHTS Assay for Inhibitors of Human Muscle isoform 2 Pyruvate Kinase; purified PKM2, ATP generation, Kinase-Glo luminescence; Potency, µM (titrated, usually from 57.5 µM), hits mostly inhibitors; 0.058% of 260,000 active; further: nearly all actives have a fitted effect of over 60% in size
Target sequence (P14618 whole entry, looked up, canonical isoform): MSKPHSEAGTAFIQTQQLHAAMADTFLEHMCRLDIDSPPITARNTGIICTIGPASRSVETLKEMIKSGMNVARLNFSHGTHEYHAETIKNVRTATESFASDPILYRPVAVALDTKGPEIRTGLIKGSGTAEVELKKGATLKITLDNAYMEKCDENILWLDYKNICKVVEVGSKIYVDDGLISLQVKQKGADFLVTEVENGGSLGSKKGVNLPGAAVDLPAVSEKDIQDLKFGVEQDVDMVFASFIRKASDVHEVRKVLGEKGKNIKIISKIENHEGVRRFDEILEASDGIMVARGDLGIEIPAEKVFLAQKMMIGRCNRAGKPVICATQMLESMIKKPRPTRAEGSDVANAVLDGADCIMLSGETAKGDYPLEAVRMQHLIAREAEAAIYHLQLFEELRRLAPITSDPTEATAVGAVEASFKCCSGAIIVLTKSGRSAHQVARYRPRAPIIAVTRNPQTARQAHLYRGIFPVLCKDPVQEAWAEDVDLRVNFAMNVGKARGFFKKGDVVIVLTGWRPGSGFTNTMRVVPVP
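Enzyme run at intermediate activity with final 0.1 mM ADP, 0.5 mM PEP (50 mM imidazole pH7.2, 50 mM KCl, 7 mM MgCl2), incubated 1 h at r.t. ATP formed read by Kinase-Glo luminescence, normalized to no-enzyme (full inhibition) and uninhibited wells.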
PKM2 inh dose: Confirmation Concentration-Response Assay for Inhibitors of Human Muscle isoform 2 Pyruvate Kinase; shares compounds with PKM2 inh; purified hPK-M2, Kinase-Glo ATP luminescence, 1 h; Potency, µM (titrated, usually from 57.5 µM), actives largely listed as inhibitors; 50% of 55 active; AID 2263, 2010
PKM2 FLuc cs: Secondary assay for Inhibitors of Human Pyruvate Kinase M2 isoform: FLuc Counterscreen; shares compounds with PKM2 inh; Kinase-Glo firefly luciferase, luminescence, 8 min; Potency, µM (top dose mostly 57.5 µM), actives largely listed as inhibitors; 30% of 55 active; AID 2265, 2010
PKM2 LDH couple: Secondary assay for Inhibitors of Human Pyruvate Kinase M2 isoform | shares compounds with PKM2 inh | purified hPK-M2, LDH-coupled NADH fluorescence kinetic | Potency, µM (titrated, usually from 57.5 µM), actives largely listed as inhibitors | 55 tested, under 10 active
A number is an active result; . = inactive; ? = inconclusive; / = no result shown. Only a selection was taken, and hits are over-represented in it overall. The call rests on the fitted dose curve; in most records, active means well fitted curve in the direction sought with a large enough effect; inconclusive means small, poorly fitted or top-dose-only effect, or another doubt; inactive means no such curve, though single readings can be large; an effect the other way counts as inactive or inconclusive.

SMILES	PKM2 inh	others
CC1CN(C(=O)c2ccc(COc3ccccc3Br)o2)CC(C)O1 (stereo not drawn)	.
CN1CCCN(S(=O)(=O)c2ccc3ccccc3c2)CC1	.
Cc1ccc(Nc2c(-c3ccc(C)o3)nc3cccc(C)n23)cc1	/	PKM2 inh dose=.;PKM2 FLuc cs=.;PKM2 LDH couple=6.5µM
Nc1cnn(Cc2ccccc2F)c1	.
O=C(/C=C/c1ccco1)N(Cc1ccc(Cl)cc1)C1CCS(=O)(=O)C1 (stereo not drawn)	.
CN1C(=O)Cc2cc(S(=O)(=O)Nc3ccc(Cl)cc3)ccc21	.
N#CC(c1ccc(O)cc1)c1ncc(C(F)(F)F)cc1Cl (stereo not drawn)	.
COc1ccc(S(=O)(=O)c2ccc(OC)cc2)cc1	.
Cn1c2ccc(F)cc2c2nnc(SCC(=O)Nc3cccc(O)c3)nc21	.
O=C(COC(=O)c1cccs1)c1ccc2c(c1)OCCO2	28µM
Cc1ccnc(SCc2cc(=O)c(OC(=O)c3ccc(S(=O)(=O)N(C)C)cc3)co2)n1	.
Cc1ccc(/C(N)=N/OC(=O)Cc2cccc3ccccc23)cc1	.
O=C(O)c1cccc(Cn2c(Cl)c(/C=N/NC(=O)c3cc4ccccc4cc3O)sc2=O)c1	.
Cc1cc(NC(=O)C2CCCCC2)ncc1NC(=O)c1ccccn1	.
Cc1ccc2nc(-c3ccc(C)o3)c(NC3CCCC3)n2c1	/	PKM2 inh dose=.;PKM2 FLuc cs=.;PKM2 LDH couple=?
c1c2c(cc3sc(N4CCOCC4)nc13)OCCO2	14µM
COc1cccc(S(=O)(=O)N2CCN(C(=O)c3ccco3)CC2)c1	.
Cc1ccc(/C=N/N(Cc2ccccc2)c2ccccc2)o1	.
Cc1ccc(-c2cc(C(=O)Nc3ccccn3)c3ccccc3n2)o1	.
CCC(C)NC(=O)c1c(F)c(F)c(F)c(F)c1F (stereo not drawn)	.
COC(=O)N1[C@H](C)C=C[C@]1(Cc1ccccc1)C(=O)NCc1ccc(C)o1	.
Cc1ccc(Nc2c(-c3ccsc3)nc3cccc(C)n23)cc1	/	PKM2 inh dose=.;PKM2 FLuc cs=.;PKM2 LDH couple=?
O=C(Oc1ccc2ccc(O)cc2c1)c1ccccc1Cl	.
Cc1cc2c(NC(=O)Nc3ccc(C(C)(C)C)cc3)cccc2nn1	.
CCOc1ccc(-c2ccc(SC)nn2)cc1	3.2µM
SMILES	PKM2 inh	others
O=C1C(=O)N(CCCc2ccccc2)c2ccccc21	.
Cn1c(CCNC(=O)c2ccco2)nc2cc(NS(=O)(=O)c3ccc(Cl)cc3)ccc21	.
Cc1ccc(Nc2cc(C)c3c(O)cccc3n2)cc1C	.
Cc1ccc(-c2nc(-c3ccccn3)no2)cc1	10µM
Clc1ccc2nc(CN3CCCc4ccccc43)cn2c1	.
C/C=C\C=C/C(=O)Nc1cccc(C2=NOC3(C2)C[C@H](C(N)=O)N(C(=O)Cc2ccc([N+](=O)[O-])cc2)C3)c1 (stereo partly drawn)	.
Cc1nc2ccc(S(=O)(=O)NCC(=O)N(C)Cc3ccco3)cc2s1	.
O=C(COc1ccc(Cl)cc1Cl)NC(=S)Nc1ccc(CN2CCOCC2)cc1	.
COc1ccc(Cc2nc(-c3cccs3)no2)cc1	.
O=C(CN1CCN(c2ccc(O)cc2)CC1)Nc1ccc2c(c1)OCCO2	.
Cc1nc2ccc(S(=O)(=O)Nc3ccccc3C)cc2s1	.
COc1ccc(Nc2c(-c3ccc(C)o3)nc3ccccn23)cc1	/	PKM2 inh dose=.;PKM2 FLuc cs=.;PKM2 LDH couple=.
CCOC(=O)c1cnc(SCC(=O)c2ccc3c(c2)OCCO3)nc1N	.
Cc1ccc(S(=O)(=O)CCSc2nc(C)cc(C(F)(F)F)c2C#N)cc1	.
O=C(/C=C\c1ccco1)c1ccc(NC(=O)c2ccco2)cc1	.
CN(Cc1ccon1)Cc1cn(C)nc1-c1cccc(Cl)c1	10µM	PKM2 inh dose=.;PKM2 FLuc cs=.;PKM2 LDH couple=.
O=C(CSc1nc2ccc(Cl)cc2[nH]1)c1cccs1	.
Cc1ccc(CNC(=O)CCc2nnc(Cc3ccc(-c4ccccc4)cc3)o2)o1	.
CCCn1c(NC(=O)c2ccco2)nc2ccccc21	.
Cc1cc(NC(=O)c2ccco2)ccc1NC(=O)c1ccco1	14µM
O=C1C=CC(=O)N1c1ccc(OC(F)F)cc1	.
COc1ccc(N2C(=O)CC(Sc3ccccc3C(=O)O)C2=O)c([N+](=O)[O-])c1 (stereo not drawn)	.
Cc1ccc(Nc2c(-c3ccsc3)nc3c(C)cccn23)cc1	/	PKM2 inh dose=.;PKM2 FLuc cs=.;PKM2 LDH couple=?
COc1ccccc1NC(CC(=O)c1ccccc1)C(=O)OCC(=O)c1ccc(F)cc1 (stereo not drawn)	.
Cc1ccc(/C=N/N2CCN(Cc3cccc4ccccc34)CC2)o1	.
CC(C)c1nc2sc(C(=O)O)c(N)c2c2c1CCCC2	.
O=C1C=CC(=O)N1c1ccc(Sc2ccc([N+](=O)[O-])cc2)cc1	.
CC(=O)Nc1ccc(C(=O)OCc2ccccc2Br)cc1	.
O=C(c1ccc2c(c1)OCCO2)N1CCN(Cc2ccccc2)CC1	.
CC(C)n1c(SCC(=O)Nc2ccccc2)nc2c1c(=O)n(C)c(=O)n2C	.
